The results in this text go back to PubChem BioAssay (EPA / NIEHS).

Activity calls are given as the source filed them. The calls were made as follows: active = hit-call score of the fitted dose curve at least 0.9, where 1 is the maximum; inactive = score below 0.9.

A short description of this assay: APR_HepG2_StressKinase_24hr: Apredica 24-hour HepG2 Assay for Stress Kinase (AID 2282922). To be noted: HepG2 stress kinase (phospho-c-Jun) imaging, actives raise or lower the signal. The method, then: APR_HepG2_24hr is a cell-based, multiplexed-readout assay that uses HepG2, a human liver cell line, with measurements taken at 24 hours after chemical dosing in a 384-well plate.APR_HepG2_StressKinase_24hr is one of 10 assay component(s) measured or calculated from the APR_HepG2_24hr assay. It is designed to make measurements of enzyme activity, a form of enzyme reporter, as detected with fluorescence intensity signals by HCS Fluorescent Imaging technology.Data from the assay component APR_HepG2_StressKinase_24hr was analyzed into 1 assay endpoint. This assay endpoint, APR_HepG2_StressKinase_24hr, was analyzed with bidirectional fitting relative to DMSO as the negative control and baseline of activity. Using a type of enzyme reporter, measures of protein for gain or loss-of-signal activity can be used to understand the signaling at the pathway-level as they relate to the gene . Furthermore, this assay endpoint can be referred to as a primary readout, because this assay has produced multiple assay endpoints where this one serves a signaling function. To generalize the intended target to other relatable targets, this assay endpoint is annotated to the cell cycle intended target family, where the subfamily is stress response.
Cells were treated with dimethyl sulfoxide (DMSO) as a solvent control at a final concentration of 0.5% v/v or with compounds in DMSO with a resulting final DMSO concentration of 0.5% v/v. Compound treatment was done at concentrations of 0.39, 0.78, 1.56, 3.12, 6.24, 12.5, 25, 50, 100, and 200 uM in duplicate on each plate. Cells were treated with compounds for 1, 24, or 72 hr. Carbonyl […] m-chloro-phenylhydrazone (CCCP) and taxol were used as positive controls for mitochondrial function and cytoskeletal stability, respectively; DMSO served as the negative control for this experiment. Cells were fixed by the direct addition of 50 uL formaldehyde in Hank's Balanced Salt Solution (HBSS) to a final concentration of 3.7%. After incubation in the fixation medium for 30 min at room temperature (293-298 K), cells were rinsed twice with HBSS and treated with cell permeabilization buffer (16 uL of 0.5% Triton X-100) for 10 min at room temperature (293-298 K) before labeling. For mitochondrial membrane potential and mitochondrial measurements, pre-fixed cells were incubated with 50 uL of MitoTracker Red CMXRos (Invitrogen) at a concentration of 250 nM for 30 min before fixation. In the remaining cases, post-fixed cells were labeled by incubation with a multiplexed mixture of primary antibodies in HBSS for 60 min at room temperature (293-298 K) to detect immunoreactivity of c-Jun (1:500), phospho-histone H3 (1:100), phospho-histone H2A.x (1:200), p53 (1:400), alpha-tubulin (1:200) and Hoechst 33342 (2 ug/mL). Cells were labeled for multiplexed imaging on two separate plates: a) Hoechst 33342, MitoTracker Red, phospho-histone H3, and alpha-tubulin, and b) Hoechst 33342, phospho-histone H2A.x, and c-Jun. A final rinse with HBSS (50 uL) was performed before analysis. The primary and secondary antibodies for the proteins were phospho-histone H3 (rabbit anti-phospho-histone H3 and FITC-donkey anti-rabbit IgG), phospho-histone H2A.x (mouse anti-phospho-histone H2A.x and FITC-donkey anti-mouse IgG), c-Jun (rabbit anti-phospho-c-Jun and Cy3-donkey anti-rabbit IgG), p53 (sheep anti-p53 and Cy5-donkey anti-sheep IgG), alpha-tubulin (mouse anti-alpha-tubulin and Cy5-donkey anti-mouse IgG). These antibodies are available as the CellCiphr HepG2 assay kit (Millipore).Digital images of each well were captured using a Cellomics ArrayScan VTI (Thermo Scientific Cellomics) (0.8 NA objective, 0.63x optical coupler, and XF-93 filter set) at 20x magnification. The images were acquired using the autofocus feature of the ArrayScan instrument, which entails the following steps. First, the camera focuses on channel 1 (Hoechst 33342), where nuclei are identified. Second, a Z offset of 1 um is used for capturing mitochondria (MitoTracker Red). […]
Consider `COc1cc(OC)nc(Sc2cccc(Cl)c2C(=O)O)n1`, for which the result was inactive.

`COP(=O)(OC)SCn1c(=O)oc2cc(Cl)cnc21`: the outcome was inactive. For the molecule `FC(F)C(F)(F)OCC(Cn1cncn1)c1ccc(Cl)cc1Cl` (stereo not given), the result was inactive. With `CCNc1nc(Cl)nc(NC(C)(C)C#N)n1` the entry was “inactive”; with `C#CC(C)(C)NC(=O)c1cc(Cl)cc(Cl)c1`, “inactive”.

Consider `CC(C)=CC1C(C(=O)OCN2C(=O)C3=C(CCCC3)C2=O)C1(C)C` (stereo not given), for which the molecule was classed as inactive.

As to `Nc1nc(N)nc(NC2CC2)n1`, the call was inactive. With `CCCOc1nn(C(=O)NS(=O)(=O)c2ccccc2C(=O)OC)c(=O)n1C` the entry was “inactive”; with `Cc1cc(C2CC2)nc(Nc2ccccc2)n1`, “inactive”; with `CCOP(=O)(OCC)Oc1cc(C)nc(C(C)C)n1`, “inactive”. For `CCCCOC(=O)c1ccccc1C(=O)O`, the result was inactive. For `COc1cccc(C(=O)NN(C(=O)c2cc(C)cc(C)c2)C(C)(C)C)c1C`, the result was inactive.

As for `CON=C(C(=O)OC)c1ccccc1CON=C(C)c1cccc(C(F)(F)F)c1`, the result was inactive. The value for `CCOP(=O)(SC(C)CC)N1CCSC1=O` (stereo not given) was “inactive”.

Regarding `N#CSCSC#N`, the result was inactive.

With `CCC(CC)Nc1c([N+](=O)[O-])cc(C)c(C)c1[N+](=O)[O-]`, the molecule was classed as inactive. The value for `CCc1cnc(C2=NC(C)(C(C)C)C(=O)N2)c(C(=O)O)c1` (stereo not given) was “inactive”; that for `C[N+]1(C)CCCCC1` was “inactive”; that for `CC[C@H](C)[C@H]1O[C@]2(C=C[C@@H]1C)C[C@@H]1C[C@@H](C/C=C(\C)[C@@H](O[C@H]3C[C@H](OC)[C@@H](O[C@H]4C[C@H](OC)[C@@H](NC)[C@H](C)O4)[C@H](C)O3)[C@@H](C)/C=C/C=C3\CO[C@@H]4[C@H](O)C(C)=C[C@@H](C(=O)O1)[C@]34O)O2` was “inactive”. With `CCC(=NOC/C=C/Cl)C1=C(O)CC(C2CCOCC2)CC1=O` (stereo not given) the entry was “inactive”; with `CCOC(=O)CC(SP(=O)(OC)OC)C(=O)OCC` (stereo not given), “inactive”. With `CCOP(=S)(OCC)Oc1ccc([N+](=O)[O-])cc1` the entry was “inactive”. For `CN(C)[C@@H]1C(=O)C(C(N)=O)=C(O)[C@@]2(O)C(=O)C3=C(O)c4c(O)cccc4[C@@](C)(O)[C@H]3[C@H](O)[C@@H]12`, the outcome was inactive.

Take `CNC(=O)Oc1cccc2c1OC(C)(C)O2`: the molecule was called inactive. Turning to `CCC(=O)Nc1ccc(Cl)c(Cl)c1`, the result was inactive. `CSC1=N[C@@](C)(c2ccccc2)C(=O)N1Nc1ccccc1`: the outcome was inactive. The value for `C=C(C)[C@H]1Cc2c(ccc3c2O[C@@H]2COc4cc(OC)c(OC)cc4[C@@H]2C3=O)O1` was “inactive”; that for `CCCSP(=O)(OCC)SCCC` was “inactive”. Regarding `CCOP(=S)(Oc1cnc(C(C)(C)C)nc1)OC(C)C` (stereo not given), the call was inactive. With `CCCCN(CC)c1c([N+](=O)[O-])cc(C(F)(F)F)cc1[N+](=O)[O-]` the entry was “inactive”; with `CC(C)N(C(=O)SCC(Cl)=C(Cl)Cl)C(C)C`, “inactive”; with `CCCOCC(=Nc1ccc(Cl)cc1C(F)(F)F)n1ccnc1`, “inactive”. In the case of `Nc1c(Cl)cc([N+](=O)[O-])cc1Cl`, the molecule was classed as inactive. Turning to `CCOP(=O)(NC(C)C)Oc1ccc(SC)c(C)c1` (stereo not given), the outcome was inactive. For the molecule `CCOP(=S)(OCC)OC(Cl)C(Cl)(Cl)Cl` (stereo not given), the call was inactive. For the molecule `CC(C)[C@H](C(=O)O[C@H](C#N)c1cccc(Oc2ccccc2)c1)c1ccc(Cl)cc1`, the molecule was classed as inactive. As for `CCCCSP(=O)(SCCCC)SCCCC`, the call was inactive. The value for `CNc1cnn(-c2cccc(C(F)(F)F)c2)c(=O)c1Cl` was “inactive”.

Consider `CC(=NC#N)N(C)Cc1ccc(Cl)nc1`, for which the result was inactive. With `CCc1cccc(CC)c1N(COC)C(=O)CCl` the entry was “inactive”.
